Common to all, as to assay: NCI-60 one-dose screen, 48 h (100 = growth as untreated, 0 = no growth, -100 = all killed)
What all share (settings): 10 µM unless noted

In experiment [1] the test system is NCI-H23 lung.
Experiment [2] has as its system NCI-H226 lung.
Experiment [3] has as its system NCI-H322M lung.
Experiment [4] concerns HOP-62 NSCLC.
Experiment [5] has as its system NCI-H460 lung.
Experiment [6] concerns HOP-92 NSCLC.
Experiment [7] relates to NCI-H522 lung.
Experiment [8] has as its system A549/ATCC NSCLC.
The subject of experiment [9] is 786-0 renal.
The test system of experiment [10] is COLO 205 colon.

This note sets out measurements from PubChem BioAssay (NCI).

SMILES strings stand for the structures. The panel holds about 83,000 compounds, 20% with a hit somewhere; the sample as a whole holds those more often.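 48-hour exposure, single concentration, 96-well plates; percent growth endpoint where 0 means no net growth. Active: below 10.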 Unmarked numbers belong to inactive results. Activity calls are given as the source filed them.

For `CCS/C(Nc1ccccc1)=C(\C#N)C(=O)N/N=C/c1ccc(Cl)cc1Cl`, the growth in experiment [1] was 41.3%; in [2] it was 37.7%; in [3], 70.9%; in experiment [4], 36.7%; in experiment [5], 8.05% (active); in experiment [6], 29.2%. Also, the growth was 1.02% (active) in experiment [7], 38.3% in experiment [8], 31.8% in experiment [9] and 28.4% in [10].
For the compound `Cc1ccc(/C=C2\CN(C(=O)OC(C)(C)C)C/C(=C\c3ccc(C)cc3)C2=O)cc1`, the growth in [1] is 56.6%; in experiment [2] it was 84.9%; in experiment [3], 98.7%; in [4], 94.9%; in [5], 53%; in experiment [6], 84.1%. The growth in [7] is 58.4%; in experiment [8], 81.5%; in experiment [9] it was 56.5%; in experiment [10], 51.6%.
Turning to `COC(=O)CCC(=O)C(=O)OC`, the growth is 0.491% [10 mM] (active) in [1]; -14.9% [10 mM] (active) in experiment [2]; 10.2% [10 mM] in [3]; 11.3% [10 mM] in experiment [4]; 7.63% [10 mM] (active) in experiment [5]; -16% [10 mM] (active) in experiment [6]. Besides, the growth in [7] was -63.9% [10 mM] (active); in experiment [8], 26% [10 mM]; in [9], 5.84% [10 mM] (active); in [10] it was 79.8% [10 mM].
Turning to `Cc1cc(Cl)ccc1Nc1nc(C(F)(F)F)ccc1C(=O)N/N=C/c1ccc([N+](=O)[O-])cc1`, the growth in experiment [1] is -1.74% (active); in experiment [2] it was 6.08% (active); in [3] it was -18.6% (active); in experiment [4] it was -33.6% (active); in experiment [5], -34.3% (active); in experiment [6] it was -31.6% (active). Also, the growth in experiment [7] is -13.3% (active); in experiment [8], -15.3% (active); in experiment [9], -61.2% (active); in experiment [10], -65.6% (active).
`O=C(/C=C/c1cccs1)c1ccc(Cl)nc1`: the growth was 102% in experiment [1]; 107% in experiment [2]; 99.3% in experiment [3]; 94.9% in experiment [4]; 106% in experiment [5]; 105% in experiment [6]. For the same compound, the growth in experiment [7] was 82%; in experiment [8], 98.6%; in [9], 93.7%; in experiment [10], 108%.
As for `CC1=Nc2cnc(Nc3ccc(OCCN4CCCCC4)cc3)nc2Nc2ccccc21`, the growth in experiment [1] is 71.5%; in experiment [2], 81.3%; in experiment [3], 42%; in [4], 81.4%; in [5], 61.6%; in experiment [6], 32%. Besides, the growth in experiment [7] was 70.7%; in experiment [8], 77.2%; in [9], 48.5%; in experiment [10], 63.7%.
Turning to `CS(=O)(=O)c1cccc(-c2c(-c3cccc(OS(N)(=O)=O)c3)nc3sccn23)c1`, the growth in experiment [1] was 108%; in experiment [2], 92.5%; in experiment [3], 98.2%; in experiment [4], 93.8%; in experiment [5] it was 105%; in [6], 77.8%. Further, the growth in [7] is 96.9%; in [8], 106%; in experiment [9] it was 101%; in experiment [10], 117%.
In the case of `CN(Cc1ccc(C(F)(F)F)cc1)CC(O)C(=O)Nc1ccc(Cl)cc1` (stereo not given), the growth in experiment [1] is -50.9% (active); in [2] it was 51.8%; in [3], 42.4%; in experiment [4], -37.8% (active); in experiment [5] it was 18.3%; in [6], -0.362% (active). The growth is -51.4% (active) in [7], 19.6% in experiment [8], -48.4% (active) in [9] and -68.6% (active) in experiment [10].
For `S=C(Nc1ccc(-c2nc(N3CCOCC3)c3cccn3n2)cc1)Nc1cccnc1`, the growth is 37.7% in experiment [1]; 38.2% in experiment [2]; 35.7% in experiment [3]; 46.6% in experiment [4]; 43.2% in experiment [5]; -3.48% (active) in experiment [6]. The growth in experiment [7] was 4.32% (active); in experiment [8] it was 24.1%; in [9], 36.7%; in [10], 28%.
For `O=C(/C=C(/C=C/c1cccc2[nH]ccc12)OB(F)F)/C=C/c1cccc2[nH]ccc12`, the growth in experiment [1] was -34.8% (active); in experiment [2], -54.9% (active); in experiment [3], 0.979% (active); in experiment [4], -35.7% (active); in experiment [5], 0.502% (active); in [6], -27.2% (active). Besides, the growth is -71.4% (active) in experiment [7], -30.9% (active) in experiment [8], -60.1% (active) in experiment [9] and -70.6% (active) in experiment [10].
Take `COc1cnc2c(c1)C(=O)c1c-2n(CCCNCCO)c(=O)c2ccncc12`: the growth was 1.25% (active) in [1]; -43.9% (active) in experiment [2]; -2.47% (active) in [3]; 9.4% (active) in experiment [4]; -41.6% (active) in experiment [5]; 20.8% in experiment [6]. The growth in experiment [7] was -30.2% (active); in [8], 7.92% (active); in experiment [9] it was 12.3%; in experiment [10], -15.7% (active).
As for `CCCCCCCCCCCCCCCCCCOc1ccccc1CC(=O)NCC[N+]1(C)CCCC1`, the growth in experiment [1] is 55.3%; in experiment [2] it was 70.5%; in [3], 67.3%; in experiment [4] it was 54%; in experiment [5], 34.8%; in experiment [6], 22.6%. Also, the growth is 32.8% in experiment [7], 50.6% in [8], 70.2% in [9] and -6.88% (active) in experiment [10].
For `COc1cc(-c2nc(SCCC(C)C)nc(Nc3ccccc3Cl)c2C#N)cc(OC)c1OC`, the growth in experiment [1] is 101%; in [2], 102%; in experiment [3] it was 100%; in [4], 110%; in experiment [5] it was 97.7%; in experiment [6], 91%. Also, the growth in experiment [7] was 84.5%; in experiment [8], 92.1%; in [9], 92.4%; in [10], 109%.
On to `Cc1ccc(Cc2cnc(NC(=O)c3cc(Br)cs3)s2)cc1`, for which the growth in experiment [1] is 73.1%; in [2], 73.1%; in [3], 79.7%; in experiment [4], 50.8%; in [5], 46.7%; in experiment [6], 59.1%. Further, the growth in [7] is 34.3%; in experiment [8], 51%; in [9] it was 67.8%; in [10], 80%.
For the compound `C#CCOc1ccc2ncnc(Nc3ccc(NC(=O)CCl)cc3)c2c1`, the growth in experiment [1] was -39% (active); in experiment [2], 47.6%; in experiment [3], 51.6%; in experiment [4], 21.4%; in experiment [5], -46.4% (active); in [6], -7.62% (active). The growth is -77.9% (active) in experiment [7], 18.7% in experiment [8], -65.3% (active) in experiment [9] and -8.04% (active) in experiment [10].
With `CN(C)CCCC1(c2ccc(F)cc2)OCc2cc(-c3cncc4ccccc34)ccc21` (stereo not given), the growth was 77.6% in experiment [1]; 77.2% in experiment [2]; 51.5% in [3]; 65% in [4]; 10.6% in [5]; 49.5% in experiment [6]. The growth is 42.9% in [7], 46.9% in experiment [8], 46.8% in experiment [9] and 16.3% in [10].
For the compound `CCCCCCCCn1ccc2cc(NC(=O)Cn3cc(CN4CCCCC4)nn3)ccc21`, the growth in experiment [1] was 75%; in [2], 79.4%; in [3], 17.6%; in experiment [4], 58.6%; in [5], -50.6% (active); in [6], 38.1%. Also, the growth in experiment [7] is 10.3%; in experiment [8], 25.2%; in experiment [9] it was -68.5% (active); in experiment [10], -80% (active).
With `O=C1/C(=C/c2ccc(Cl)c(Cl)c2)CN(C(=O)C(Cl)Cl)C/C1=C\c1ccc(Cl)c(Cl)c1`, the growth was -66.3% (active) in experiment [1]; -31.2% (active) in experiment [2]; -22.8% (active) in experiment [3]; -21.8% (active) in experiment [4]; -55.8% (active) in experiment [5]; -53% (active) in experiment [6]. The growth in experiment [7] was -35.1% (active); in [8], 7.18% (active); in experiment [9], -90.7% (active); in [10], -47.1% (active).
For the compound `C=C(C)[C@@H]1CC[C@]2(C(=O)O)CC[C@]3(C)[C@H](CC[C@@H]4[C@@]5(C)C[C@@H](Cc6cn(CCO[C@@H]7O[C@H](COC(C)=O)[C@H](OC(C)=O)[C@H](OC(C)=O)[C@H]7OC(C)=O)nn6)[C@H](O)C(C)(C)[C@@H]5CC[C@]43C)[C@@H]12`, the growth in [1] was 60.5%; in experiment [2] it was 81.9%; in [3] it was 82.7%; in [4], 80.7%; in [5] it was 62%; in experiment [6] it was -3.81% (active). The growth in experiment [7] is 64.1%; in experiment [8] it was 61.8%; in experiment [9], 78.9%; in experiment [10], 96.5%.
Regarding `O=C1c2cccnc2C(=O)c2c1c(C(=O)NCCCN1CCCCC1)c1ccccn21`, the growth in experiment [1] is -36.1% (active); in [2] it was -39.8% (active); in [3] it was -35.9% (active); in [4] it was -37.5% (active); in experiment [5], -69.9% (active); in experiment [6] it was -30.5% (active). Further, the growth in experiment [7] was -51% (active); in [8] it was -42.9% (active); in experiment [9], 5.99% (active); in experiment [10], -82.2% (active).
As for `Cc1nc(-c2ccccc2)cc2c(O)c(C(=O)NN)[nH]c(=O)c12`, the growth was 103% in experiment [1]; 104% in experiment [2]; 92.7% in [3]; 107% in experiment [4]; 106% in [5]; 85.6% in experiment [6]. Besides, the growth in experiment [7] was 94.3%; in [8], 102%; in experiment [9] it was 108%; in [10], 117%.
Turning to `N#CCSc1nnc2n(Cc3ccccc3)c(=O)c3c4c(sc3n12)CCCC4`, the growth in experiment [1] was 105%; in [2], 102%; in [3] it was 102%; in experiment [4], 91.9%; in experiment [5], 108%; in [6] it was 71.3%. Moreover, the growth was 104% in experiment [7], 80.4% in [8], 76.3% in [9] and 106% in experiment [10].
In the case of `CN(C)Cc1ccc(NC(=O)c2cncc(C#Cc3cnc(N)c4ncccc34)c2)cc1F`, the growth in experiment [1] was 78.1%; in experiment [2], 130%; in experiment [3], 109%; in experiment [4] it was 96.5%; in experiment [5], 67.4%; in [6] it was 80.7%. Besides, the growth was 100% in [7], 65.7% in experiment [8], -71.8% (active) in experiment [9] and 49.5% in experiment [10].
As for `COc1cccc(/C=C/C(=O)c2cc3c(N)c(C(=O)Nc4ccccc4)sc3nc2C)c1`, the growth in experiment [1] is 49.6%; in experiment [2], 55.3%; in [3], 67.9%; in experiment [4], 13.6%; in experiment [5], -22.5% (active); in experiment [6], 64.4%. The growth in experiment [7] was 7.06% (active); in experiment [8], 34.3%; in experiment [9], -38.2% (active); in [10], 67.6%.
